Screening data from PubChem BioAssay.
In the library only some 3.8% were active in any assay of this set; here they are far more common.
HT1080-NT tox: qHTS for induction of synthetic lethality in tumor cells producing 2HG: qHTS for the HT-1080-NT fibrosarcoma cell line | HT-1080-NT fibrosarcoma viability, CellTiter-Glo ATP luminescence, 48 h | Potency, µM (titrated, usually from 46.1 µM), usual class: cytotoxic | 1.6% of 360,000 active;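 further: NT is the 2HG producing partner of a matched IDH1 knockdown line; nearly all actives have a fitted effect of over 55% in size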
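Compounds were tested in concentration-response format on HT-1080-NT cells for 48 hours at 37 degrees C. Cell viability came from CellTiter-Glo luminescence; curves were classified by r2, response magnitude and activity.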
S2 tox: Viability Counterscreen for Primary qHTS for Inhibitors of ATXN expression | S2 cells (HEK-293 line with an ATXN2-luciferase reporter) viability, CellTiter-Fluor protease fluorescence, 24 h | Potency, µM (top dose mostly 56.7 µM), actives largely listed as cytotoxic | 0.49% of 400,000 active | AID 651635, 2014; further: nearly all actives have a fitted effect of over 40% in size
HT1080 IDH1KD tx: qHTS for induction of synthetic lethality in tumor cells producing 2HG: qHTS for the HT-1080-IDH1KD cell line; 2% of 360,000 active; Potency, µM (highest dose often 46.1 µM), most hits filed as cytotoxic; HT-1080 IDH1 knockdown viability, ATP luminescence, 48 h
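Knockdown cells (IDH1KD HT-1080) received compounds 2 h after plating at 750 cells/well and were kept 48 h at 37 °C in 5% FBS RPMI. A CellTiter-Glo luminescence read gave % activity for curve fitting.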
ATXN2 expr inh: Primary qHTS for Inhibitors of ATXN expression | HEK-293 ATXN2-luciferase reporter, luminescence, 24 h | Potency, µM (titrated, usually from 57 µM), hits mostly inhibitors | 0.72% of 360,000 active; further: nearly all actives have a fitted effect of over 55% in size
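ATXN2-luciferase reporter cells (luciferase flanked by upstream and downstream ATXN2 gene portions) were treated 24 h at 37 °C with compounds at up to 57 uM. SteadyGlo luminescence gave expression; GF-AFC fluorescence gave viability.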
HepG2 tox: qHTS for Inhibitors of TGF-b: Cytotox Counterscreen. HepG2 CAGA-GFP viability, ATP luminescence, 18 h. Potency, µM (top dose mostly 46.1 µM), hits mostly cytotoxic. 0.76% of 410,000 active. AID 588856, 2011
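CellTiter-Glo luminescence gave cytotoxicity after 18 hours at 37 degrees C. The cells were HepG2 CAGA-GFP in 1% FBS DMEM, stimulated with 500 pg/mL TGF-beta after compound addition. %Activity was normalised to no-cell wells (complete cell-killing) and DMSO (no toxicity), and curves were fitted and classified.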
TGFb inhibitor: qHTS for Inhibitors of TGF-b; AID 588855, 2011; Potency, µM (series often up to 46.1 µM), actives largely listed as inhibitors; 1.2% of 410,000 active; HepG2 CAGA-GFP TGF-b/SMAD3 reporter, GFP fluorescence, 18 h; TGF-beta stimulated, 500 pg/mL final; further: nearly all actives have a fitted effect of over 65% in size
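HEPG2 CAGA-GFP cells (1000/well, DMEM with 1% FBS) were pre-incubated 2 h at 37 degrees C, given compound by pin tool, then stimulated with TGF-beta at 500 pg/mL final for 18 h before per-cell GFP fluorescence imaging.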
A number is an active result; 0 = inactive; ? = inconclusive; - = not tested or not shown; ! = a repeat was not active. The call rests on the fitted dose curve; in most records, active means well fitted curve in the direction sought with a large enough effect; inconclusive means small, poorly fitted or top-dose-only effect, or another doubt; inactive means no such curve, though single readings can be large; an effect the other way counts as inactive or inconclusive.

SMILES | HT1080-NT tox | S2 tox | HT1080 IDH1KD tx | ATXN2 expr inh | HepG2 tox | TGFb inhibitor
COc1cc(C(=O)Nc2cc(C)c(O)c(-c3nc4ccccc4s3)c2)cc(OC)c1OC | - | - | - | - | 0 | 0
CCn1cc(C(=O)N2CCN(c3cccc(C(F)(F)F)c3)CC2)c2cc(OC)c(OC)cc2c1=O | - | 0 | - | ? | 0 | ?
CC(C)OCCCNC(=O)c1cn(C)c2ccc(S(=O)(=O)N3CCCCCC3)cc2c1=O | - | 0 | - | 0 | 0 | 0
Cc1cnc(SCCN2CCOCC2)nc1C1CCCN(C(=O)c2cccc3c(C)c(C)[nH]c23)C1 (stereo unspecified) | - | 0 | - | - | - | -
COc1ccc(O)c(C=Nc2cc(NC(C)=O)c(Cl)cc2Cl)c1 | 0 | 0 | 0 | 0 | 0 | 0
O=C(CC12CC3CC(CC(C3)C1)C2)Nc1cccc2nc(NCCNCCO)ccc12 | - | - | - | 0 | - | -
N#C/C(=C/c1ccc(N2CCOCC2)o1)c1ccc(Cl)cc1 | 6.3µM | 0 | 3.5µM | 0 | 0 | 0
COc1cc2c(NC3CCN(C(C)C)CC3)nc(N3CCCN(C)CC3)nc2cc1OCCCN(C)C | - | - | - | - | 0 | 10µM
Cc1ccc2nc3sc(C(=O)N4CCOCC4)c(N)c3cc2c1 | 0 | 0 | 0 | 2.5µM | 0 | 0
N#C/C(=C\c1ccc([N+](=O)[O-])o1)C(=O)Nc1ccc(F)cc1 | ? | 0 | ? | ? | 0 | 0
CN(Cc1ccccc1)C(=O)c1ccc([N+](=O)[O-])o1 | 0 | 0 | 0 | - | 20µM | ?
CCC1CN(C(=O)N2CCC(C(=O)N3CCN(c4cccc(C)c4C)CC3)CC2)c2ccccc2O1 (stereo unspecified) | - | - | - | - | 0 | ?
COc1ccc(-c2nc3ccc(C)cn3c2NCc2ccccc2)cc1SC1CCCCC1 | ? | 16µM | ? | 0 | 0 | 20µM
CN(C(=O)CSc1nnc(COc2ccccc2)o1)c1ccccc1 | - | 0 | - | 0 | 0 | 0
COc1ccc(Cn2c(C(=O)O)c(CNCCc3ccccc3Cl)c3ccc(C)cc32)cc1 | - | 18µM | - | ? | 0 | ?
O=S(=O)(Nc1nc2ccccc2nc1Nc1cccc(S(=O)(=O)N2CCCCC2)c1)c1ccccc1 | 6.5µM | ? | ? | ? | 0 | 0
CC[C@H](CO)Nc1nc(NCc2ccccc2)c2ncn(C(C)C)c2n1 | - | - | - | 24µM | - | -
COc1cc(Cl)c(NS(=O)(=O)c2ccc(-c3ccc(=O)[nH]n3)o2)c(OC)c1 | 0 | 0 | 0 | 0 | 0 | ?
CCCN1C(=O)C(Cc2nc3ccccc3c(=O)n2CC)c2cc(Br)ccc21 (stereo unspecified) | - | - | - | - | 0 | 7.9µM
CSc1nn(Cc2ccc(C)cc2)c(N)c1S(=O)(=O)c1ccccc1 | - | 0 | - | 0 | 0 | ?
CCN(C(=O)CSc1nc2ccccc2n1CC(=O)NCc1ccc(OC)cc1)c1ccccc1 | - | 0 | - | 0 | 0 | 0
Cc1ccccc1CN1[C@H](C)[C@H](c2ccccc2)OCCS1(=O)=O | - | - | - | - | 0 | ?
CCCCC[C@@H](C)N1C[C@H](COCc2ccccc2)Oc2cc(N3CC[C@@H](N(C)C)C3)ccc2S1(=O)=O | 12µM | 25µM | 10µM | ? | - | -
NC(=O)C1=CC2C3C=CC2(O)C(=O)OC3O1 (stereo unspecified) | ? | - | 21µM | 21µM | 13µM | 11µM
Cc1cccc(NS(=O)(=O)c2ccc3[nH]c4c(c3c2)CCCCCC4)c1 | - | - | - | - | 20µM | 10µM
SMILES | HT1080-NT tox | S2 tox | HT1080 IDH1KD tx | ATXN2 expr inh | HepG2 tox | TGFb inhibitor
N#CC[C@H](C1CCCC1)n1cc(-c2ncnc3[nH]ccc23)cn1 | - | - | - | 0 | - | -
COc1ccc(C(=O)c2sc(Nc3ccccc3)nc2N)cc1 | 0 | 0 | 0 | 0 | 0 | 11.2µM
CCCCCCCCCC[N+](C)(C)CC/C=C1/c2ccccc2Sc2ccc(Cl)cc21 | ? | 7.9µM | ? | - | 0 | ?
O=c1cc(-c2ccccc2Cl)oc2c(NS(=O)(=O)c3cc(Cl)cc(Cl)c3O)ccc(O)c12 | 3.3µM | 32µM | ? | ? | 10µM | 6.3µM
Oc1c(I)cc(I)c2cccnc12 | 3.7µM | 0 | ? | 0 | 0 | 0
Cc1cc(=O)c(C(=O)NCCCc2ccncc2)c2n1-c1ccccc1SC(c1cccs1)C2 (stereo unspecified) | - | 0 | - | - | - | -
Cc1ccc(-c2nc(CS(=O)(=O)CC(=O)N3CCN(c4ccccc4)CC3)c(C)o2)cc1 | - | - | - | - | 0 | 11µM
O=C(OC(C(=O)N1CCOCC1)c1ccccc1)c1c2c(nc3ccccc13)CCCC2 (stereo unspecified) | - | - | - | - | 0 | 0
Nc1c(C(=O)NCc2ccco2)c2nc3ccccc3nc2n1CCc1ccc(F)cc1 | ? | - | ? | 0 | 0 | 15.8µM
C=CCn1c(SCc2c(C)noc2C)nc2cc(C(=O)O)ccc2c1=O | 6.3µM | ? | 7.1µM | 0 | 0 | 0
Cc1ccc(-c2csc(C(O)c3ccc(F)c(F)c3)n2)cc1C (stereo unspecified) | ? | 0 | 21µM | 0 | 0 | ?
COc1ccc(Cl)cc1Cn1c(C)c(C(=O)N(C)Cc2ccc(F)cc2)sc1=O | 0 | 0 | 0 | 0 | 0 | 0
Nc1cc(S(=O)(=O)Nc2ccc(Br)cc2)ccc1Cl | 0 | 0 | ? | 0 | 11.2µM | ?
Cc1cccc(-c2nc(CSCC(=O)N3CCN(c4ccccc4)CC3)c(C)o2)c1 | - | - | - | - | 0 | 11µM
Cc1ccn2c(Nc3ccccc3C)c(-c3ccccn3)nc2c1 | 15µM | - | 9.2µM | 4µM | 16µM! | 13µM
O=C(Nc1ccc(F)cc1)c1nn(-c2ccccc2)c(=O)cc1Cl | 18µM | ? | 21µM | ? | 0 | ?
N#C/C(=C\c1ccc(N2CCOCC2)o1)c1nc2ccccc2[nH]1 | ? | 0 | ? | 0 | 0 | 0
COc1cccc(-c2nn(Cc3ccccc3)cc2CO)c1 | 0 | 0 | 0 | 0 | 0 | 0
CCCCc1c(Cc2cccc(F)c2)ncn1CCc1ccccc1OC | 16µM | 18µM | ? | 14µM | - | -
CCC(=O)Nc1ccc(CC)cc1-c1nc2ccccc2n(CC(=O)Nc2ccccc2C)c1=O | - | - | - | - | 0 | 0
Cc1cc(C)nc(Nc2ccc(N3CCOCC3)cc2)n1 | 0 | 0 | 0 | 0 | 0 | 0
